This is part of a sample that, as a whole, favours compounds with a hit. Of some 79,000 tested, about 15% had one in any assay. Active and inactive are the calls of the source. Cut-off read from the data, not from the text of the source: active = growth inhibition above about 70%; inactive = the rest.
Assays:
[1] = NCI Yeast Anticancer Drug Screen. Data for the wt2 strain (AID 169);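 note: 0% = growth of vehicle-treated yeast cultures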; conditions: S. cerevisiae wt2 strain growth inhibition, stronger effect = higher value
Outline: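 Against vehicle-treated controls, the growth of yeast exposed to each compound was compared, and the inhibition was recorded.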

[2] = NCI Yeast Anticancer Drug Screen. Data for the mlh1 strain (AID 171);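 note: 0% = growth of vehicle-treated control cultures of the same strain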; conditions: S. cerevisiae mlh1 strain growth inhibition, stronger effect = higher value
Outline: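 Measured: yeast growth. Reference: vehicle-treated controls. Organism: strain with a defined alteration affecting DNA damage repair or cell cycle control, treated with compound.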

[3] = NCI Yeast Anticancer Drug Screen. Data for the sgs1 strain (AID 173);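 note: 0% = growth of vehicle-only control cultures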; conditions: S. cerevisiae sgs1 mutant, stronger effect = higher value
Outline: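 Each compound was added to cultures of the altered yeast strain. Growth was recorded, and inhibition was derived by comparison with vehicle controls.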

[4] = NCI Yeast Anticancer Drug Screen. Data for the mlh1 rad18 strain (AID 175); conditions: S. cerevisiae mlh1 rad18 strain growth inhibition, stronger effect = higher value
Outline: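 Genetically defined yeast (DNA repair-deficient) exposed to compounds; growth inhibition determined relative to vehicle.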

[5] = NCI Yeast Anticancer Drug Screen. Data for the rad18 strain (AID 177); conditions: S. cerevisiae rad18 mutant growth inhibition, stronger effect = higher value
Outline: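 Vehicle-treated cultures served as the baseline for scoring compound-induced growth inhibition in DNA-repair-mutant yeast.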

[6] = NCI Yeast Anticancer Drug Screen. Data for the rad52 strain (AID 147);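 note: 0% = growth of vehicle-treated control cultures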; conditions: S. cerevisiae rad52 mutant growth inhibition, stronger effect = higher value
Outline: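 The repair-mutant yeast strain was incubated with compounds, then growth was read and inhibition derived relative to vehicle.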

[7] = NCI Yeast Anticancer Drug Screen. Data for the wt1 strain (AID 149);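 note: 0% = growth of vehicle-treated wt1 cultures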; conditions: S. cerevisiae wt1 strain (SPY 50644) growth inhibition, stronger effect = higher value
Outline: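 Vehicle-normalised growth inhibition; strain wt1; compound exposure.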

[8] = NCI Yeast Anticancer Drug Screen. Data for the rad50EPP+ strain (AID 151);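 note: 0% = growth of vehicle-treated control cultures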; conditions: S. cerevisiae rad50 mutant strain, stronger effect = higher value
Outline: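 Vehicle-normalised growth inhibition; rad50EPP+ yeast strain, altered in DNA damage repair, compound-treated.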

[9] = NCI Yeast Anticancer Drug Screen. Data for the mgt1 strain (AID 153); conditions: S. cerevisiae mgt1 mutant growth inhibition, stronger effect = higher value
Outline: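 Vehicle-normalized growth inhibition is determined in mgt1 yeast, a strain selected for a defined alteration in DNA repair or cell cycle control.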

[10] = NCI Yeast Anticancer Drug Screen. Data for the rad50 strain (AID 155);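 note: 0% = growth of vehicle-only cultures of the same strain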; conditions: S. cerevisiae rad50 strain growth inhibition, stronger effect = higher value
Outline: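 A DNA repair-deficient yeast mutant serves as the test organism; compound-induced growth inhibition is calculated against vehicle-treated cells.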

[11] = NCI Yeast Anticancer Drug Screen. Data for the mec2-1 strain (AID 157); conditions: S. cerevisiae mec2-1 strain, stronger effect = higher value
Outline: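 Mutant yeast (mec2-1) grown with compound; growth inhibition relative to vehicle control reported.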

[12] = NCI Yeast Anticancer Drug Screen. Data for the rad14 strain (AID 159);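 note: 0% = growth of vehicle-treated control cultures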; conditions: S. cerevisiae rad14 strain growth inhibition, stronger effect = higher value
Outline: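 Vehicle-treated cultures served as the baseline for growth inhibition of a DNA repair-mutant yeast strain exposed to each compound.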

[13] = NCI Yeast Anticancer Drug Screen. Data for the sgs1 mgt1 strain (AID 161);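 note: 0% = growth of cultures given vehicle only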; conditions: S. cerevisiae sgs1 mgt1 strain, stronger effect = higher value
Outline: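 Percent growth inhibition was derived by comparing compound-exposed mutant yeast with vehicle-exposed cultures. The strain carries alterations in DNA damage repair.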

[14] = NCI Yeast Anticancer Drug Screen. Data for the CLN2oe strain (AID 163);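 note: 0% = growth of vehicle-only control cultures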; conditions: S. cerevisiae CLN2oe strain, stronger effect = higher value
Outline: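 Compounds are applied to yeast harbouring a defined cell-cycle control change; reduced growth compared with vehicle-treated controls gives the value.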

[15] = NCI Yeast Anticancer Drug Screen. Data for the cln2 rad14 strain (AID 165);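 note: 0% = growth equal to vehicle treated cultures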; conditions: S. cerevisiae cln2 rad14 strain, stronger effect = higher value
Outline: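 Readout is yeast growth inhibition versus vehicle-treated controls, using a strain with cln2 and rad14 alterations exposed to compound.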

[16] = NCI Yeast Anticancer Drug Screen. Data for the bub3 strain (AID 167); conditions: S. cerevisiae bub3 mutant strain, stronger effect = higher value
Outline: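 Inhibition values come from growth of compound-treated mutant yeast normalised to vehicle-treated controls.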

[17] = at 5.0 µM (retest, dose inferred, filed as 0.5)
[18] = at 50.0 µM (retest, dose inferred, filed as 5.0)

Measured: growth inhibition

COc1ccc(NC(=O)CC2SC(=Nc3ccccc3C)NC2=O)c([N+](=O)[O-])c1 (centres undefined)
active: [1]; at 100.0 µM 92% | [2]; at 100.0 µM 99% | [3]; at 100.0 µM 99% | [4]; at 50.0 µM 74% | [5]; at 100.0 µM 98%
inactive: [1]; at 1.2 µM -1% | [1]; at 3.7 µM 7% | [1]; at 11.0 µM 1% | [1]; at 33.0 µM 11% | [2]; at 1.2 µM 0% | [2]; at 3.7 µM -1% | [2]; at 11.0 µM 0% | [2]; at 33.0 µM 11% | [3]; at 1.2 µM -2% | [3]; at 3.7 µM 1% | [3]; at 11.0 µM 9% | [3]; at 33.0 µM 37% | [4]; [17] -1% | [4]; [18] 53% | [5]; at 1.2 µM -1% | [5]; at 3.7 µM 4% | [5]; at 11.0 µM 6% | [5]; at 33.0 µM 41%

Cc1csc(=S)n1OC(=O)NC1CCCCC1
active: [6]; at 11.0 µM 99% | [6]; at 33.0 µM 99% | [6]; at 100.0 µM 99% | [7]; at 3.7 µM 97% | [7]; at 11.0 µM 99% | [7]; at 33.0 µM 100% | [7]; at 100.0 µM 99% | [8]; at 3.7 µM 99% | [8]; at 11.0 µM 99% | [8]; at 33.0 µM 99% | [8]; at 100.0 µM 99% | [9]; at 3.7 µM 99% | [9]; at 11.0 µM 100% | [9]; at 33.0 µM 100% | [9]; at 100.0 µM 99% | [10]; at 3.7 µM 98% | [10]; [17] 94% | [10]; at 11.0 µM 99% | [10]; at 33.0 µM 98% | [10]; [18] 98% | [10]; at 50.0 µM 92.5% | [10]; at 100.0 µM 98% | [11]; at 3.7 µM 93% | [11]; at 11.0 µM 99% | [11]; at 33.0 µM 93% | [11]; [18] 99% | [11]; at 50.0 µM 94.2% | [11]; at 100.0 µM 95% | [12]; at 3.7 µM 96% | [12]; at 11.0 µM 99% | [12]; at 33.0 µM 99% | [12]; at 100.0 µM 98% | [13]; [18] 96% | [13]; at 50.0 µM 93.5% | [14]; at 3.7 µM 99% | [14]; at 11.0 µM 100% | [14]; at 33.0 µM 100% | [14]; at 100.0 µM 100% | [15]; [17] 83% | [15]; [18] 98% | [15]; at 50.0 µM 92.2% | [16]; at 3.7 µM 99% | [16]; [17] 99% | [16]; at 11.0 µM 99% | [16]; at 33.0 µM 100% | [16]; [18] 97% | [16]; at 50.0 µM 91.8% | [16]; at 100.0 µM 99% | [1]; at 3.7 µM 97% | [1]; at 11.0 µM 99% | [1]; at 33.0 µM 99% | [1]; at 100.0 µM 99% | [2]; at 3.7 µM 99% | [2]; at 11.0 µM 100% | [2]; at 33.0 µM 99% | [2]; at 100.0 µM 98% | [3]; at 3.7 µM 98% | [3]; at 11.0 µM 99% | [3]; at 33.0 µM 100% | [3]; at 100.0 µM 99% | [4]; [17] 97% | [4]; [18] 98% | [4]; at 50.0 µM 92.1% | [5]; at 3.7 µM 94% | [5]; at 11.0 µM 98% | [5]; at 33.0 µM 98% | [5]; at 100.0 µM 98%
inactive: [6]; at 1.2 µM -54% | [6]; at 3.7 µM 63% | [7]; at 1.2 µM -5% | [8]; at 1.2 µM -23% | [9]; at 1.2 µM 18% | [10]; at 1.2 µM -2% | [11]; at 1.2 µM -11% | [11]; [17] -3% | [12]; at 1.2 µM -8% | [13]; [17] 32% | [14]; at 1.2 µM -6% | [16]; at 1.2 µM 3% | [1]; at 1.2 µM -23% | [2]; at 1.2 µM 8% | [3]; at 1.2 µM -42% | [5]; at 1.2 µM -11%

CCOc1ccccc1N=Cc1c2ccccc2cc2ccccc12
inactive: [6]; at 1.2 µM 10% | [6]; at 3.7 µM 28% | [7]; at 1.2 µM -2% | [7]; at 3.7 µM 26% | [8]; at 1.2 µM -4% | [8]; at 3.7 µM 24% | [8]; at 11.0 µM 63% | [9]; at 1.2 µM 2% | [10]; at 1.2 µM 1% | [10]; at 3.7 µM 39% | [10]; [17] 11% | [11]; at 1.2 µM -18% | [11]; at 3.7 µM 33% | [11]; [17] 7% | [12]; at 1.2 µM -23% | [13]; [17] -8% | [14]; at 1.2 µM 18% | [14]; at 3.7 µM 36% | [15]; [17] 44% | [15]; at 50.0 µM 58.6% | [16]; at 1.2 µM 4% | [16]; at 3.7 µM 34% | [16]; [17] 37% | [1]; at 1.2 µM -4% | [1]; at 3.7 µM 34% | [2]; at 1.2 µM 18% | [2]; at 3.7 µM 56% | [3]; at 1.2 µM -18% | [3]; at 3.7 µM 24% | [4]; [17] 38% | [5]; at 1.2 µM -3% | [5]; at 3.7 µM 21%
active: [6]; at 11.0 µM 98% | [6]; at 33.0 µM 99% | [6]; at 100.0 µM 99% | [7]; at 11.0 µM 95% | [7]; at 33.0 µM 97% | [7]; at 100.0 µM 95% | [8]; at 33.0 µM 90% | [8]; at 100.0 µM 89% | [9]; at 3.7 µM 75% | [9]; at 11.0 µM 97% | [9]; at 33.0 µM 98% | [9]; at 100.0 µM 98% | [10]; at 11.0 µM 97% | [10]; at 33.0 µM 98% | [10]; [18] 98% | [10]; at 50.0 µM 88.8% | [10]; at 100.0 µM 97% | [11]; at 11.0 µM 98% | [11]; at 33.0 µM 98% | [11]; [18] 99% | [11]; at 50.0 µM 90.8% | [11]; at 100.0 µM 98% | [12]; at 3.7 µM 74% | [12]; at 11.0 µM 98% | [12]; at 33.0 µM 98% | [12]; at 100.0 µM 98% | [13]; [18] 98% | [13]; at 50.0 µM 90.9% | [14]; at 11.0 µM 97% | [14]; at 33.0 µM 98% | [14]; at 100.0 µM 97% | [15]; [18] 98% | [16]; at 11.0 µM 96% | [16]; at 33.0 µM 98% | [16]; [18] 99% | [16]; at 50.0 µM 89.9% | [16]; at 100.0 µM 97% | [1]; at 11.0 µM 96% | [1]; at 33.0 µM 98% | [1]; at 100.0 µM 97% | [2]; at 11.0 µM 97% | [2]; at 33.0 µM 98% | [2]; at 100.0 µM 97% | [3]; at 11.0 µM 96% | [3]; at 33.0 µM 97% | [3]; at 100.0 µM 96% | [4]; [18] 98% | [4]; at 50.0 µM 86.5% | [5]; at 11.0 µM 97% | [5]; at 33.0 µM 98% | [5]; at 100.0 µM 97%
